Bioassay records from PubChem.
Many of the other results were omitted from the sample, so hits are more common in it than they were.
Pin1 inh = qHTS Assay to Find Inhibitors of Pin1; Peptidyl-prolyl cis-trans isomerase NIMA-interacting 1 (Homo sapiens), Q13526; Pin1 FP peptide displacement, HiFluor488, 10 min; Potency, µM (titrated, usually from 115 µM), for inactives: top-dose activity, negative = inhibition, most hits filed as inhibitors; 390,000 compounds, 0.009% hits; AID 504891, 2011; active means well fitted inhibition curve with a large enough effect in the polarisation, with a control signal flat, not every such curve was filed as active; inconclusive means small, poorly fitted or top-dose-only effect, or effect the other way, or a change in a side signal; inactive means no such curve, though single readings can be large or run the other way; the % refers to the polarisation; further: potency means the concentration at half of the fitted maximal effect
Target sequence (Q13526 whole entry, looked up): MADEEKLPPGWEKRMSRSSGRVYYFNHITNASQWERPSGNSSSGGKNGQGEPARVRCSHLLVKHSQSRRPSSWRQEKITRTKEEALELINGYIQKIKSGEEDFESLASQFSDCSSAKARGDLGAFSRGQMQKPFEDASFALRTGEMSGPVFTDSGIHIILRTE
Tb PGK inh = qHTS Assay to Find Inhibitors of Phosphoglycerate Kinase. Potency, µM (series often up to 57.5 µM), for inactives: top-dose activity change, negative = inhibition, actives largely listed as inhibitors. 380,000 compounds, 0.043% hits. PGK/GAPDH coupled, Kinase-Glo luminescence, 60 min. Phosphoglycerate kinase, glycosomal (Trypanosoma brucei brucei), P07378; further: potency means the concentration at half of the fitted maximal effect; nearly all actives have a fitted effect of over 60% in size
Target sequence (P07378 whole entry, looked up): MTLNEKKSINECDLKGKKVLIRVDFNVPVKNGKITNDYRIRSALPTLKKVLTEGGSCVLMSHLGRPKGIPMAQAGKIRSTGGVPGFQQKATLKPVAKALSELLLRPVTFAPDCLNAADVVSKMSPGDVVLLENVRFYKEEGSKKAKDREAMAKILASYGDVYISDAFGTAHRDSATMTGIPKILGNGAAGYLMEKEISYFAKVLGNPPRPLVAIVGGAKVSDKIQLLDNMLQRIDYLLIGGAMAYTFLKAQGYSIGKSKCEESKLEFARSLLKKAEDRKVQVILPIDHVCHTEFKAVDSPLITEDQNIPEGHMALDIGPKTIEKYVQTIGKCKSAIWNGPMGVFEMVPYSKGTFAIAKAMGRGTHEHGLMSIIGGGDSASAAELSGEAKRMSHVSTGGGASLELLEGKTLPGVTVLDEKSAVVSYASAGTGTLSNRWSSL
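Recombinant glycosomal PGK reaction used 1,3-bisphosphoglycerate generated in-well by GAPDH (100nM final) in 100mM TEA pH 7.6, 5mM MgCl2, 0.01% Tween-20. After 60 minutes at room temperature, ATP was read by Kinase-Glo Plus luminescence end-point.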
PI4K2A inh = qHTS for small molecular inhibitors of PI4K2A | purified PI4K2A, ADP-Glo luminescence, 1 h; stronger effect = lower value | activity change, negative = inhibition, % at 76.9 µM | 420,000 compounds, 0.13% hits | AID 1346378, 2018; in the data active means activity change below about -50%; inconclusive means mostly about -30% to -49%;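 further: -100% = wells without enzyme as full effect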
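PI4K2A activity was measured by ADP-Glo luminescence: enzyme (4 ug/mL stock) and phosphatidylinositol (1.2 mM stock) in Tris pH 7.5/MgCl2/EGTA/Triton X-100 buffer were reacted with ATP (300 microM stock) for one hour at ambient temperature.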
PI5P4K alpha inh = qHTS for Inhibitors of phosphatidylinositol 5-phosphate 4-kinase (PI5P4K). 330,000 compounds, 1.2% hits. PI5P4Kalpha enzyme, ADP-Glo luminescence, 60 min; stronger effect = lower value. max response, %. Phosphatidylinositol 5-phosphate 4-kinase type-2 alpha (Homo sapiens), P48426; active means max response of -50% or lower; inconclusive means between -30% and -50%; inactive means -30% or higher; further: value at the top dose of about 77 µM
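Reactions run in 0.038 M HEPES pH 7.4, 0.28 mM EGTA, 0.1% CHAPS and 5% DMSO, with PI5P4Kalpha, substrate, compound and 5 microM ATP final, one hour at room temperature. Readout is ADP-Glo luminescence.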
Tb PFK block = qHTS Assay to Find Inhibitors of T. brucei phosphofructokinase; ATP-dependent 6-phosphofructokinase (Trypanosoma brucei brucei), O15648; T. brucei PFK, ADP-Glo luminescence; 330,000 compounds, 0.17% hits; Potency, µM (titrated, usually from 57.5 µM), for inactives: at the top dose activity, negative = inhibition, most hits filed as inhibitors;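 further: potency means the concentration at half of the fitted maximal effect; 0% = uninhibited 1x PFK enzyme wells and -100% = no-enzyme wells; nearly all actives have a fitted effect of over 60% in size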
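ADP-Glo luminescence quantified ADP after 45 min at room temperature, with 1.25 nM T. brucei PFK, 0.1 mM ATP and 0.5 mM fructose-6-phosphate in pH 8.0 TEA buffer. qHTS titrations up to 57 µM; curves classified by quality.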
Numbers without * were called inactive; i = inactive; ? = inconclusive; . = not tested or not shown. Unless noted, the call rests on the fitted dose curve; in most records, active means well fitted curve in the direction sought with a large enough effect; inconclusive means small, poorly fitted or top-dose-only effect, or another doubt; inactive means no such curve, though single readings can be large; an effect the other way counts as inactive or inconclusive. Unless noted, on the % scale 0 is the no-effect control and ±100 the full control effect.

SMILES	Pin1 inh	Tb PGK inh	PI4K2A inh	PI5P4K alpha inh	Tb PFK block
Cc1ccc(NC(=O)CSc2nnc(-c3ccco3)c(-c3ccco3)n2)cc1	?	-5.0%	-23.8	-74.7*	-26.9%
O=c1c(O)c(-c2ccc(O)cc2)oc2cc(O)cc(O)c12	1.0%	-18.3%	-3.5	-72.9*	.
CCc1nn2c(=O)cc(COc3ccc(/C=C4\C(=N)N5N=C(C)SC5=NC4=O)cc3)nc2s1	?	-29.0%	-9.6	-72.3*	-23.6%
COc1ccc(Br)cc1C(=O)NC(=S)Nc1ccc(Cl)c(C(=O)O)c1	?	-4.7%	-0.9	-65.4*	-7.8%
COc1ccc(OCCC(=O)NC2CCCCC2)cc1	-5.0%	-4.3%	0.4	0.8	-5.8%
CC1=C(C(=O)OCc2ccccc2)C(c2ccccc2OS(=O)(=O)c2ccccc2[N+](=O)[O-])NC(=O)N1CCCC(=O)O (stereo unspecified)	?	-4.2%	-0.1	-98.6*	.
N#CC1=C2SCN(Cc3ccco3)CN2C(=O)CC1c1c(F)cccc1Cl (stereo unspecified)	-1.7%	-12.8%	-6.1	-50.3*	3.7%
CC(=O)NC(=S)Nc1ccccc1C(=O)Nc1ccccc1	0.8%	i	4.1	-4.2	24.8%
O=[N+]([O-])c1ccc(N=Nc2ccc(O)c3ccccc23)cc1	28.8%	?	-23.4	-65.8*	.
CS(=O)(=O)c1nsc2nc(=O)c(/C=C3\C=Nc4ccccc43)c(N)n12	?	-6.6%	-1.4	-71.9*	-2.9%
COc1cc(/C=C2\C(=N)N3N=C(S(C)(=O)=O)SC3=NC2=O)ccc1OS(=O)(=O)c1ccc(C)cc1	?	0.4%	-6.9	-80.3*	-1.2%
Cc1cc(O)c(C(=O)/C=C/c2ccccc2O)c(=O)o1	?	.	-1.4	-5.8	-0.7%
N#CCC(=O)Nc1ccc(C(=O)OCC(=O)c2c[nH]c3ccccc23)cc1	58.2%	i	-4.0	?	5.8%
CCC[n+]1c(C)sc2c3c(ccc21)CCCC3	12.8%	-3.9%	-10.1	-55.4*	7.3%
Cc1ccccc1N=Nc1ccc(O)c2ncccc12	-13.7%	-6.1%	-2.8	0.3	3.3%
CC1(C)CC(=O)C2=C(C1)NC(=O)NC2c1ccccc1Cl (stereo unspecified)	-1.8%	1.1%	1.5	0.6	.
Cc1ccc(-n2nnc(-c3nccn3C)n2)cc1	1.3%	?	-52.5*	?	-25.2%
COc1ccc(S(=O)(=O)N(Cc2cccs2)C2CCCC2)cc1	4.3%	-0.5%	6.8	6.9	12.5%
CN(C(=O)CSc1ncnc2ccccc12)C1CCS(=O)(=O)C1 (stereo unspecified)	-1.0%	-8.1%	-0.4	0.6	0.0%
Cc1ccc(NC(=O)COC(=O)[C@H](C)N2C(=O)C3CC=CCC3C2=O)cc1S(=O)(=O)N(C)C (stereo partly specified)	1.0%	-5.8%	4.8	2.6	-4.3%
O=C1NC(=O)/C(=C/c2ccc(-c3cccc([N+](=O)[O-])c3)o2)S1	-3.4%	?	-1.9	-51.2*	0.3%
CCOc1ccc(N=Cc2ccc([N+](=O)[O-])cc2)c(O)c1	.	-16.7%	-4.8	-12.9	.
O=C(Nc1ccc(F)cc1)Nc1ccc(N2CCOCC2)c2nonc12	8.8%	-0.9%	-58.6*	5.0	0.5%
NC(=O)c1c(NC(=O)COC(=O)c2ccc(O)c(Cl)c2)sc2c1CCCC2	21.8%	-3.8%	-3.0	-55.3*	-0.6%
Cc1nc(C)c(C(=O)N/N=C/c2cc(Br)ccc2O)s1	17.3%	6.5%	7.1	4.0	-5.5%
SMILES	Pin1 inh	Tb PGK inh	PI4K2A inh	PI5P4K alpha inh	Tb PFK block
COc1ccc(-c2cc(-c3ccco3)[nH]c(=O)c2C#N)cc1	-8.4%	-0.2%	-2.8	-4.6	-4.8%
NC(=O)c1ncn([C@@H]2O[C@H](CNCc3ccc(OCC(=O)Nc4nccs4)cc3)[C@@H](O)[C@H]2O)n1	-4.3%	-1.2%	6.4	-64.2*	.
O=C(O)c1c2c(nc3ccccc13)/C(=C/c1cccc([N+](=O)[O-])c1)CCC2	2.3%	i	-1.9	1.8	-0.3%
Nc1ccc2c(O)cc(S(=O)(=O)O)cc2c1	?	?	-12.9	-58.3*	.
O=c1c2ccccc2ncn1-c1ccc(Cl)cc1Cl	-0.8%	-5.5%	-3.4	7.4	0.5%
O=C(NN=Cc1cc(Br)c(O)c(Br)c1)c1ccccc1NS(=O)(=O)c1cccs1	-0.6%	-3.9%	-4.6	-67.0*	?
CC1=CC(=O)N(c2cccc3c(N4C(=O)C=C(C)C4=O)cccc23)C1=O	16.8%	-7.8%	?	-62.8*	.
NS(=O)(=O)c1ccc(NC(=O)/C=C/c2ccco2)cc1	5.3%	?	-8.6	-63.4*	-13.3%
CC(C)C(=O)NC(=S)Nc1sc2c(c1C(N)=O)CCCC2	16.2%	-10.9%	-1.2	-54.2*	-11.9%
O=C(CCNS(=O)(=O)c1cccc2nsnc12)N1CCc2ccccc21	-6.0%	-5.8%	2.2	-6.7	-1.6%
Oc1c(Br)cc(C2N=C(c3ccccc3)NO2)cc1Br (stereo unspecified)	5.4%	-5.1%	-22.7	-56.0*	0.0%
COc1cc(SC#N)ccc1N=Cc1c(C)[nH]n(-c2ccc(C)cc2C)c1=O	19.1%	-7.4%	-53.6*	-11.5	.
Cc1ccc(Cn2cc(/C=N/NC(=O)Cc3nnc(NC(=O)c4ccc(C)cc4)s3)c3ccccc32)cc1	1.1%	6.2%	-4.5	?	1.6%
O=C(CCc1nc(-c2ccccc2Cl)no1)NC1CCCC1	-3.1%	3.4%	4.7	2.9	1.8%
CCOc1ccc(/C=c2\sc3nc(-c4ccco4)nn3c2=O)cc1OCC	?	-13.1%	90.0	-18.0	-9.5%
Cc1cc(/C=C2/SC(=O)NC2=O)c(C)n1-c1ccc(N2CCOCC2)cc1	8.8%	-4.1%	1.1	1.7	3.7%
CCOC(=O)c1sc(=S)n(-c2ccccc2)c1N(C(C)=O)C(C)=O	1.9%	-11.8%	-0.9	-75.2*	2.2%
Cc1ccc(/C=C/C(=O)O)cc1S(=O)(=O)N(CCO)CCO	-9.0%	5.4%	2.5	-59.0*	-0.1%
COC(=O)C1=C(C)N(CCCC(=O)O)C(=O)NC1c1ccccc1OS(=O)(=O)c1ccc([N+](=O)[O-])cc1 (stereo unspecified)	-6.7%	-7.4%	-1.2	-105.2*	.
COc1ccc2c(c1)sc1nc(-c3ccccc3)cn12	17.4%	?	-60.1*	2.3	-4.0%
CCOc1ccc2[nH]c(=O)c(C(c3nnnn3Cc3ccco3)N3CCC(C)CC3)cc2c1 (stereo unspecified)	12.0%	-3.1%	2.3	-6.4	11.0%
Cc1cnc(C(=O)Nc2c(-c3ccccc3)[nH][nH]c2=O)cn1	.	.	?	7.4	.
Cc1cc(C)c(S(=O)(=O)/N=C2\C=C(Nc3ccc(C(=O)O)cc3)C(=O)c3ccccc32)c(C)c1	?	-24.4%	?	-79.4*	-21.4%
O=C1NC(=S)SC1=C1CCCCCC1	-6.6%	-1.1%	2.3	-57.2*	6.3%
